In all, about 5,500 compounds went through this assay and about 2,000 (36%) were called active. Inconclusive results (about 18%) are left out. No stated cut-off is given here; in the data, active means normalized growth mostly below about 0.91 (no sharp cut-off); inconclusive means no clear call, values can overlap the other calls; inactive means mostly above about 0.92. Some of the results follow.
Test: chemical genetic growth profiling, strain panel (AID 1159580);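 further: tested at 20 µM; growth read once vehicle control cultures reached saturation at 30 °C; 1 = growth at the plate median or of vehicle wells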
Conditions: growth OD

Measured: normalized growth

CCN1C[C@]2(C)CC[C@H](OC)[C@]34C2[C@H](O)[C@]2(OCO[C@@]25C[C@H](OC)[C@H]2C[C@]3(O)C5[C@H]2O)C14
inactive: S. cerevisiae deletion strains, locus YAL013W, strain DEP1, stronger effect = lower value 0.998 | S. cerevisiae deletion strains, locus YBR021W, strain FUR4, stronger effect = lower value 1.01 | S. cerevisiae deletion strains, locus YBR229C, strain ROT2, stronger effect = lower value 1.01 | S. cerevisiae deletion strains, locus YCL029C, strain bik1, stronger effect = lower value 1.01 | S. cerevisiae deletion strains, locus YDL035C, strain GPR1, stronger effect = lower value 1.03 | S. cerevisiae deletion strains, locus YDL074C, strain BRE1, stronger effect = lower value 1.04 | S. cerevisiae deletion strains, locus YDL101C, strain DUN1, stronger effect = lower value 1.01 | S. cerevisiae deletion strains, locus YDL134C, strain PPH21, stronger effect = lower value 1.01 | S. cerevisiae deletion strains, locus YDL185W, strain tfp1, stronger effect = lower value 1 | S. cerevisiae deletion strains, locus YDL192W, strain arf1, stronger effect = lower value 1.01 | S. cerevisiae deletion strains, locus YDR101C, strain arx1, stronger effect = lower value 0.995 | S. cerevisiae deletion strains, locus YDR150W, strain NUM1, stronger effect = lower value 0.988 | S. cerevisiae deletion strains, locus YDR162C, strain NBP2, stronger effect = lower value 0.992 | S. cerevisiae deletion strains, locus YDR318W, strain mcm21, stronger effect = lower value 1.01 | S. cerevisiae deletion strains, locus YDR388W, stronger effect = lower value 1.01 | S. cerevisiae deletion strains, locus YDR502C, strain sam2, stronger effect = lower value 0.998 | S. cerevisiae deletion strains, locus YEL061C, strain CIN8, stronger effect = lower value 0.994 | S. cerevisiae deletion strains, locus YER110C, stronger effect = lower value 1.01 | S. cerevisiae deletion strains, locus YER155C, strain BEM2, stronger effect = lower value 0.981 | S. cerevisiae deletion strains, locus YER167W, strain BCK2, stronger effect = lower value 1 | S. cerevisiae deletion strains, locus YGL078C, strain dbp3, stronger effect = lower value 0.998 | S. cerevisiae deletion strains, locus YGL086W, strain mad1, stronger effect = lower value 1 | S. cerevisiae deletion strains, locus YGL248W, strain PDE1, stronger effect = lower value 1 | S. cerevisiae deletion strains, locus YGR078C, strain PAC10, stronger effect = lower value 1.03 | S. cerevisiae deletion strains, locus YGR135W, strain pre9, stronger effect = lower value 1.01 | S. cerevisiae deletion strains, locus YGR229C, strain SMI1, stronger effect = lower value 0.999 | S. cerevisiae deletion strains, locus YGR252W, strain gcn5, stronger effect = lower value 1.02 | S. cerevisiae deletion strains, locus YHR030C, strain SLT2, stronger effect = lower value 0.999 | S. cerevisiae deletion strains, locus YHR079C, strain IRE1 (second series), stronger effect = lower value 1.01 | S. cerevisiae deletion strains, locus YHR094C, strain hxt1, stronger effect = lower value 1 | S. cerevisiae deletion strains, locus YHR129C, strain ARP1, stronger effect = lower value 1 | S. cerevisiae deletion strains, locus YHR200W, strain rpn10, stronger effect = lower value 1 | S. cerevisiae deletion strains, locus YIL066C, strain RNR3, stronger effect = lower value 1 | S. cerevisiae deletion strains, locus YIL073C, strain SPO22, stronger effect = lower value 1 | S. cerevisiae deletion strains, locus YIL125W, strain kgd1, stronger effect = lower value 1 | S. cerevisiae deletion strains, locus YIR030C, strain dcg1, stronger effect = lower value 1 | S. cerevisiae deletion strains, locus YJL095W, strain BCK1, stronger effect = lower value 1.04 | S. cerevisiae deletion strains, locus YJL134W, strain LCB3, stronger effect = lower value 0.999 | S. cerevisiae deletion strains, locus YJL168C, strain set2, stronger effect = lower value 1.01 | S. cerevisiae deletion strains, locus YJL187C, strain SWE1 (second series), stronger effect = lower value 1.01 | S. cerevisiae deletion strains, locus YJR043C, strain POL32, stronger effect = lower value 1.01 | S. cerevisiae deletion strains, locus YJR075W, strain HOC1, stronger effect = lower value 1 | S. cerevisiae deletion strains, locus YKL009W, strain mrt4, stronger effect = lower value 1.02 | S. cerevisiae deletion strains, locus YKL068W, stronger effect = lower value 0.991 | S. cerevisiae deletion strains, locus YKL085W, strain MDH1 (second series), stronger effect = lower value 0.999 | S. cerevisiae deletion strains, locus YKL085W, strain MDH1, stronger effect = lower value 0.999 | S. cerevisiae deletion strains, locus YKL190W, strain CNB1, stronger effect = lower value 0.967 | S. cerevisiae deletion strains, locus YKR001C, strain vps1, stronger effect = lower value 1.01 | S. cerevisiae deletion strains, locus YLR039C, strain RIC1, stronger effect = lower value 1.03 | S. cerevisiae deletion strains, locus YLR058C, strain SHM2, stronger effect = lower value 1.01 | S. cerevisiae deletion strains, locus YLR102C, strain apc9, stronger effect = lower value 1 | S. cerevisiae deletion strains, locus YLR262C, strain YPT6, stronger effect = lower value 1.03 | S. cerevisiae deletion strains, locus YLR268W, strain sec22, stronger effect = lower value 1.02 | S. cerevisiae deletion strains, locus YLR330W, strain CHS5, stronger effect = lower value 1.01 | S. cerevisiae deletion strains, locus YLR342W, strain FKS1 (second series), stronger effect = lower value 1.03 | S. cerevisiae deletion strains, locus YLR371W, strain rom2, stronger effect = lower value 1 | S. cerevisiae deletion strains, locus YLR418C, strain cdc73, stronger effect = lower value 1.04 | S. cerevisiae deletion strains, locus YML016C, strain PPZ1, stronger effect = lower value 1 | S. cerevisiae deletion strains, locus YML032C, strain rad52, stronger effect = lower value 1 | S. cerevisiae deletion strains, locus YML124C, strain tub3, stronger effect = lower value 1 | S. cerevisiae deletion strains, locus YMR078C, strain ctf18, stronger effect = lower value 1.01 | S. cerevisiae deletion strains, locus YMR223W, strain ubp8, stronger effect = lower value 0.998 | S. cerevisiae deletion strains, locus YMR263W, strain SAP30, stronger effect = lower value 0.998 | S. cerevisiae deletion strains, locus YMR307W, strain GAS1, stronger effect = lower value 1.07 | S. cerevisiae deletion strains, locus YNL067W, strain RPL9B, stronger effect = lower value 0.995 | S. cerevisiae deletion strains, locus YNL128W, strain TEP1, stronger effect = lower value 1 | S. cerevisiae deletion strains, locus YNL153C, strain GIM3, stronger effect = lower value 1 | S. cerevisiae deletion strains, locus YNL233W, strain BNI4, stronger effect = lower value 1.01 | S. cerevisiae deletion strains, locus YNL250W, strain rad50, stronger effect = lower value 0.999 | S. cerevisiae deletion strains, locus YNL271C, strain bni1, stronger effect = lower value 1.01 | S. cerevisiae deletion strains, locus YNL298W, strain CLA4, stronger effect = lower value 1 | S. cerevisiae deletion strains, locus YNL307C, strain MCK1, stronger effect = lower value 1.02 | S. cerevisiae deletion strains, locus YNL322C, strain KRE1, stronger effect = lower value 1 | S. cerevisiae deletion strains, locus YNR052C, strain pop2, stronger effect = lower value 1.01 | S. cerevisiae deletion strains, locus YOL006C, strain TOP1, stronger effect = lower value 1.02 | S. cerevisiae deletion strains, locus YOL012C, strain htz1 1.33 | S. cerevisiae deletion strains, locus YOL147C, strain pex11, stronger effect = lower value 1.01 | S. cerevisiae deletion strains, locus YOR061W, strain CKA2, stronger effect = lower value 1.01 | S. cerevisiae deletion strains, locus YOR069W, strain VPS5, stronger effect = lower value 1 | S. cerevisiae deletion strains, locus YOR136W, strain idh2, stronger effect = lower value 1.01 | S. cerevisiae deletion strains, locus YOR144C, strain elg1, stronger effect = lower value 1.01 | S. cerevisiae deletion strains, locus YOR184W, strain ser1, stronger effect = lower value 1.03 | S. cerevisiae deletion strains, locus YOR316C, strain cot1, stronger effect = lower value 1 | S. cerevisiae deletion strains, locus YPL055C, strain LGE1, stronger effect = lower value 0.987 | S. cerevisiae deletion strains, locus YPL241C, strain CIN2, stronger effect = lower value 0.998 | S. cerevisiae deletion strains, locus YPR119W, strain clb2, stronger effect = lower value 1 | S. cerevisiae deletion strains, locus YPR141C, strain kar3, stronger effect = lower value 1 | S. cerevisiae deletion strains, locus YPR163C, strain tif3, stronger effect = lower value 1.02 | S. cerevisiae deletion strains, locus YPR167C, strain met16, stronger effect = lower value 1.01 | S. cerevisiae deletion strains, strain wtn01, stronger effect = lower value 1 | S. cerevisiae strains, strain wild type, stronger effect = lower value 0.987
